The values below come from article PMC5540273 (PLoS ONE, 2017).

Some test systems named below: ZAK; ZAP70; p38-delta.
Common to all, as to conditions: concentration: 1 μM, replicates: in singlicate; n = 1
The next experiment deals with T1, p38-alpha.
T1 construct: gene MAPK14

The subject of another experiment is T2, p38-beta.
T2 construct: gene MAPK11

In a further experiment the test system is T3, p38-gamma.
T3 construct: gene MAPK12
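Also: KINOMEscan kinase panel screen.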

Turning to `COc1ccc(C)c(Nc2ccnc(Nc3ccc(-c4cnc[nH]4)cc3)n2)c1.Cl` [GW784041], the “%Inh” value is 92.4% in the experiment with ZAK; 0% with ZAP70; 0% in the experiment on p38-alpha; 14% in the experiment with p38-beta; 11% in the experiment on p38-delta; 42% in the experiment with p38-gamma.
In the case of `NCCC(NC(=O)c1cc(Br)c(-c2ccnc3[nH]ccc23)s1)c1ccccc1.O=C(O)C(F)(F)F.O=C(O)C(F)(F)F` (stereo not drawn) [GSK1307810], the “%Inh” value with ZAK came out at 10%; in the experiment with ZAP70 it was 0%; with p38-alpha, 8%; in the experiment with p38-beta it was 0%; in the experiment on p38-delta it was 21%; with p38-gamma, 0%.
With `CC(=O)Nc1cn2nc(Oc3cccc(NC(=O)c4cccc(C(F)(F)F)c4)c3)ccc2n1`, the “%Inh” value in the experiment on ZAK came out at 98.6%; in the experiment with ZAP70, 0%; in the experiment with p38-alpha, 32%; with p38-beta it was 28%; with p38-delta, 0%; in the experiment with p38-gamma, 34%.
For `COC(=O)Nc1nc2ccc(Oc3ccc(CC(=O)Nc4cc(C(F)(F)F)ccc4F)cc3)cc2[nH]1` [GW680903], the “%Inh” value in the experiment on ZAK is recorded as 91.6%; with ZAP70 it was 38%; with p38-alpha, 6%; in the experiment on p38-beta, 0%; in the experiment with p38-delta, 47%; with p38-gamma, 0%.
Regarding `O=C(Nc1n[nH]c2nc(-c3ccccc3O)ccc12)C1CC1` [SB-711880], the “%Inh” value is on record as 0% in the experiment with ZAK; 0% with ZAP70; 0% in the experiment with p38-alpha; 0% with p38-beta; 0% in the experiment with p38-delta; 39% in the experiment on p38-gamma.
With `Cl.Cl.NC(CNC(=O)c1cc(Br)c(-c2ccnc3[nH]ccc23)s1)c1ccccc1` (stereo not drawn) [GSK1322949], the “%Inh” value in the experiment on ZAK is recorded as 11%; in the experiment with ZAP70, 0%; with p38-alpha, 23%; in the experiment with p38-beta, 0%; in the experiment on p38-delta it was 14%; with p38-gamma, 50%.
For the molecule `CCNC(=O)/C=C/c1n[nH]c2cc(Sc3ccccc3C(=O)NC)ccc12`, the “%Inh” value with ZAK is reported as 48%; in the experiment with ZAP70, 0%; with p38-alpha, 13%; with p38-beta it was 11%; in the experiment with p38-delta, 18%; in the experiment on p38-gamma it was 16%.
In the case of `Cc1ccc(NC(=O)c2cccc(N3CCCCC3)c2)cc1-c1ccc(C(=O)NCC2CC2)cc1` [GSK1917008], the “%Inh” value in the experiment on ZAK is 33%; in the experiment on ZAP70, 0%; in the experiment on p38-alpha, 99.9%; in the experiment on p38-beta, 99.4%; in the experiment on p38-delta it was 46%; with p38-gamma, 50%.
Take `Cc1cc(-c2ccnc(Nc3cccc(C#N)c3)n2)cc(C)c1O` [GSK1440913]: the “%Inh” value with ZAK is 16%; in the experiment on ZAP70, 2%; in the experiment with p38-alpha it was 0%; in the experiment on p38-beta, 0%; with p38-delta, 99.7%; with p38-gamma, 91.6%.
Take `Cl.Cl.NCC(NC(=O)c1cc(-c2cccnc2)c(-c2ccnc3[nH]ccc23)s1)c1ccccc1` (stereo not drawn) [GSK1323434]: the “%Inh” value was 7% in the experiment on ZAK; 0% in the experiment with ZAP70; 31% with p38-alpha; 0% with p38-beta; 21% with p38-delta; 32% in the experiment on p38-gamma.
With `CN(C)c1ncnc2nc[nH]c12` [SKF-31736], the “%Inh” value in the experiment with ZAK is on record as 0%; in the experiment on ZAP70 it was 7%; with p38-alpha, 7%; with p38-beta, 0%; in the experiment on p38-delta it was 0%; with p38-gamma, 2%.
As to `O=C(Nc1n[nH]c2nc(-c3cccc(O)c3)ccc12)C1CC1` [SB-711805], the “%Inh” value is 25% in the experiment with ZAK; 23% in the experiment with ZAP70; 7% in the experiment with p38-alpha; 18% with p38-beta; 0% in the experiment with p38-delta; 12% with p38-gamma.
As for `Cc1ccccc1CC(=O)N1CCc2cc(-c3cn(C)c4ncnc(N)c34)ccc21` [GSK2603346], the “%Inh” value with ZAK was determined as 0%; with ZAP70, 0%; in the experiment on p38-alpha, 0%; in the experiment with p38-beta it was 0%; in the experiment with p38-delta, 27%; in the experiment with p38-gamma, 0%.
Take `CSc1ccc(NC2=C(c3ccc(Cl)cc3)C(=O)NC2=O)cc1` [SB-317658]: the “%Inh” value in the experiment on ZAK was 28%; in the experiment on ZAP70 it was 0%; in the experiment on p38-alpha, 0%; with p38-beta, 12%; in the experiment on p38-delta, 11%; in the experiment on p38-gamma it was 0%.
For `CC(C)c1nc(-c2ccc(F)c(NS(=O)(=O)c3c(F)cccc3F)c2)c(-c2ccnc(Nc3ccc(N4CCOCC4)nc3)n2)s1` [GSK1804250], the “%Inh” value in the experiment on ZAK was determined as 98.3%; in the experiment with ZAP70, 0%; in the experiment on p38-alpha it was 96%; in the experiment on p38-beta it was 38%; in the experiment on p38-delta, 57%; in the experiment with p38-gamma, 1%.
For `CN1CCN(Cc2ccc(NC(=O)Nc3ccc(N(C)c4ccnc(Nc5ccc(CS(C)(=O)=O)cc5)n4)cc3)cc2)CC1.Cl` [GW827654], the “%Inh” value with ZAK is recorded as 21%; with ZAP70 it was 52%; with p38-alpha, 0%; in the experiment with p38-beta, 0%; in the experiment with p38-delta, 0%; in the experiment with p38-gamma, 48%.
In the case of `COc1ccc(C2=C(Nc3cccc(O)c3)C(=O)NC2=O)cc1` [SB-390766], the “%Inh” value is reported as 7% with ZAK; 0% with ZAP70; 23% in the experiment with p38-alpha; 0% with p38-beta; 94.4% with p38-delta; 0% in the experiment on p38-gamma.
For the molecule `CCn1c(-c2nonc2N)nc2c(-c3ccccc3)ncc(OCCCN)c21.O=C(O)C(F)(F)F.O=C(O)C(F)(F)F` [GSK260205], the “%Inh” value in the experiment on ZAK came out at 0%; in the experiment with ZAP70 it was 0%; with p38-alpha, 99.5%; in the experiment on p38-beta, 65%; with p38-delta, 26%; in the experiment on p38-gamma, 2%.
Turning to `CC(C)NCC(Cc1ccccc1)NC(=O)c1cc(Br)c(-c2ccnc3[nH]ccc23)s1.Cl.Cl` (stereo not drawn) [GSK1383281], the “%Inh” value in the experiment with ZAK is recorded as 73%; in the experiment on ZAP70, 0%; in the experiment with p38-alpha, 0%; in the experiment with p38-beta, 0%; in the experiment with p38-delta, 16%; in the experiment with p38-gamma, 0%.
For the molecule `COc1cccc2c(-c3ccncc3)c(-c3ccc(F)cc3)nn12` [GW468513], the “%Inh” value in the experiment on ZAK turned out to be 16%; with ZAP70, 9%; with p38-alpha it was 99.9%; in the experiment with p38-beta it was 82%; in the experiment with p38-delta, 34%; with p38-gamma it was 0%.
Regarding `Cn1cc(-c2ccc3c(c2)CCN3C(=O)Cc2cc(F)cc(F)c2F)c2c(N)ncnc21` [GSK2634140], the “%Inh” value with ZAK is given as 0%; in the experiment on ZAP70 it was 0%; in the experiment on p38-alpha it was 0%; with p38-beta, 0%; in the experiment with p38-delta, 14%; in the experiment with p38-gamma, 2%.
Consider `Cc1ccc(C)c(NC(=O)Nc2ccc(C)c(-c3ccc(C(=O)Nc4ccncc4)cc3)c2)c1` [GSK1398473], for which the “%Inh” value in the experiment with ZAK is recorded as 70%; in the experiment with ZAP70 it was 0%; in the experiment with p38-alpha, 0%; in the experiment with p38-beta it was 0%; in the experiment on p38-delta, 38%; in the experiment on p38-gamma, 0%.
With `COC(=O)Nc1nc2cc(Oc3ccc(NC(=O)Nc4cccc(SC)c4)cc3)ccc2[nH]1.Cl` [GW697999], the “%Inh” value is on record as 96.3% with ZAK; 0% in the experiment on ZAP70; 54% in the experiment with p38-alpha; 0% with p38-beta; 28% in the experiment with p38-delta; 4% with p38-gamma.
As for `COc1cccc(-c2nc(-c3ccccc3)[nH]c2-c2ccncc2)c1` [SB-610250], the “%Inh” value in the experiment on ZAK is listed as 5%; in the experiment on ZAP70 it was 0%; in the experiment on p38-alpha, 98.2%; in the experiment on p38-beta, 32%; with p38-delta it was 44%; in the experiment on p38-gamma, 0%.
On to `Cn1cc(-c2ccc3c(c2)CCN3C(=O)Cc2cc(F)cc(C(F)(F)F)c2)c2c(N)ncnc21` [GSK2635225], for which the “%Inh” value in the experiment with ZAK worked out at 11%; in the experiment with ZAP70, 0%; in the experiment on p38-alpha, 0%; in the experiment on p38-beta, 0%; in the experiment on p38-delta, 46%; in the experiment with p38-gamma, 0%.
`Nc1ncnc2scc(-c3ccc(NC(=O)Cc4cc(F)ccc4F)cc3)c12.O=C(O)C(F)(F)F` [SB-731254-M]: the “%Inh” value was found to be 4% with ZAK; 0% in the experiment on ZAP70; 0% with p38-alpha; 7% with p38-beta; 0% in the experiment with p38-delta; 41% in the experiment with p38-gamma.
With `CN(c1ccc(NC(=O)N2CCN(CCCN3CCOCC3)CC2)cc1)c1ccnc(Nc2ccc(CS(C)(=O)=O)cc2)n1.Cl` [GW830899], the “%Inh” value was 5% in the experiment on ZAK; 0% in the experiment with ZAP70; 9% with p38-alpha; 0% in the experiment on p38-beta; 0% in the experiment with p38-delta; 41% with p38-gamma.
As for `Cc1ccc(NC(=O)c2ccnc(N3CCCCC3)c2)cc1-c1ccc(C(=O)NCC2CC2)cc1` [GW775610], the “%Inh” value in the experiment on ZAK worked out at 21%; in the experiment on ZAP70 it was 0%; in the experiment on p38-alpha it was 99.9%; in the experiment on p38-beta it was 100%; in the experiment with p38-delta, 2%; with p38-gamma, 62%.
With `Cc1ccc(-c2ccc3occ(-c4ccc(S(C)=O)cc4)c3c2)nn1` (stereo not drawn), the “%Inh” value in the experiment on ZAK was found to be 0%; in the experiment on ZAP70, 13%; in the experiment on p38-alpha it was 0%; in the experiment with p38-beta it was 10%; with p38-delta, 0%; with p38-gamma, 0%.
As for `Fc1cc(Cl)ccc1Nc1ccnc2cc(-c3ccc(CN4CCSCC4)o3)ccc12` [GW560106], the “%Inh” value with ZAK was 52%; in the experiment with ZAP70, 0%; in the experiment on p38-alpha it was 35%; in the experiment with p38-beta, 0%; in the experiment with p38-delta it was 36%; in the experiment on p38-gamma it was 0%.
Take `O=C(Nc1n[nH]c2cc(-c3cccs3)ccc12)C1CC1` [SB-731284]: the “%Inh” value in the experiment with ZAK is 22%; in the experiment with ZAP70, 12%; in the experiment on p38-alpha it was 0%; in the experiment on p38-beta, 0%; in the experiment on p38-delta it was 0%; with p38-gamma it was 22%.
As to `COc1ccc(NC(=O)c2ccoc2)cc1-c1ccc(C(=O)NCC2CC2)cc1` [GW810437], the “%Inh” value in the experiment on ZAK is reported as 2%; in the experiment on ZAP70, 36%; in the experiment with p38-alpha, 10%; in the experiment with p38-beta, 1%; with p38-delta, 0%; in the experiment with p38-gamma, 0%.
Regarding `CS(=O)(=O)c1cccc(CNc2nc(Nc3ccc4c(c3)CCC(=O)N4)ncc2C(F)(F)F)c1`, the “%Inh” value in the experiment with ZAK came to 0%; with ZAP70 it was 43%; with p38-alpha, 3%; in the experiment with p38-beta it was 0%; with p38-delta it was 8%; in the experiment with p38-gamma it was 4%.
For the molecule `COC(=O)Nc1nc2ccc(Oc3ccc(NC(=O)Nc4cc(C(F)(F)F)ccc4F)cc3)cc2[nH]1.Cl` [GW654607], the “%Inh” value in the experiment with ZAK amounted to 98%; in the experiment with ZAP70 it was 0%; in the experiment with p38-alpha, 88%; in the experiment with p38-beta it was 70%; with p38-delta, 65%; in the experiment with p38-gamma it was 9%.
